Bioassay records as filed in PubChem BioAssay.
The list is not random: actives were taken first. Their share in the collection is about 28%.
CYP2C9 act: activators of human CYP2C9 | P11712 | recombinant CYP2C9, luciferin-H conversion, luminescence; active compounds read high; factor 1 = untreated enzyme, 0 = blocked | activation factor at 5 µM | 96,000 tested, 1.4% active | AID 1024;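 active = activation factor of 2 or more for CYP2C9 at a 5 µM dose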;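 also: 0 = sulfaphenazole-blocked wells and 1 = vehicle-only wells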
Target sequence (P11712 whole entry, looked up): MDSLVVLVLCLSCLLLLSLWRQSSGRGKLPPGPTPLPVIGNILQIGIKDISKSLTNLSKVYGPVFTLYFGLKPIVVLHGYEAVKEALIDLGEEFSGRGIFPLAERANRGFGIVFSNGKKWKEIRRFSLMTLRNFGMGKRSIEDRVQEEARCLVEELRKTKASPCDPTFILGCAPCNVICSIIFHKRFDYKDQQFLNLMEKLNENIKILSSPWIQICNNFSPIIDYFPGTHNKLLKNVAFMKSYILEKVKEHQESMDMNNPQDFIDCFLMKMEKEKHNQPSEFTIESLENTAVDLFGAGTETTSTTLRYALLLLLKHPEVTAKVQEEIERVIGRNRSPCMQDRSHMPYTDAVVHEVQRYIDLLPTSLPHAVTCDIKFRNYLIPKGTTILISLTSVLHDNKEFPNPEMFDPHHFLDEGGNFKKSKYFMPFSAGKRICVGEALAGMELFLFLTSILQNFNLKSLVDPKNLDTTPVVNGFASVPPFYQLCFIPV
CYP2C19 activ: increases human CYP2C19 enzyme activity | activation factor at 5 µM | 96,000 tested, under 10 active | recombinant CYP2C19, luciferin-H EGE luminescence; active compounds read high; 0 = fully inhibited enzyme, 1 = untreated enzyme;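 active = activation factor of at least 2 at 5 µM in the primary screen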;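 also: 0 = wells with 2.5 mM tranylcypromine and 1 = vehicle-only wells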
CYP2C19 inhib: inhibitors of human CYP2C19 | P33261 | CYP2C19 Supersomes, luciferin-H EGE luminescence, 30 min | inhibition, % at 5 µM | 96,000 tested, 21% active;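 active = CYP2C19 inhibition above a set limit at 5 µM in the primary screen, cut at about 50% in these data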;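 also: plate controls were negative control wells for no effect and 2.5 mM tranylcypromine positive control for full effect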
Mac1 fbg inh: CD11b/CD18-fibrinogen binding inhibition; 93,000 tested, 0.54% active; inhibition, % at 10 µM; K562 CD11b/CD18 adhesion to fibrinogen, ATPlite luminescence; Mn2+ added to activate the integrin; AID 1497;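 active = primary inhibition of 50% or more at 10 µM, then 40% or more on retest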
CYP2C9 inh: inhibitors of human CYP2C9. P11712. CYP2C9 Supersomes, luciferin-H conversion, luminescence. inhibition, % at 5 µM. 96,000 tested, 20% active. AID 777;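 active = blocking of liver enzyme CYP2C9 beyond about 50% at 5 µM, limit read from the data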
CD11b adhes enh: enhancers of human CD11b/CD18 binding to fibrinogen. P05107+P11215. K562 CD11b/CD18 adhesion to fibrinogen, ATPlite luminescence. activation, % at 10 µM. 93,000 tested, 0.07% active. AID 1499;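 active = 10 µM primary screen giving 50% or more activity, confirmed by 40% or more on retest at that dose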
Numbers without * were called inactive; / = no result given.

SMILES | CYP2C9 act | CYP2C19 activ | CYP2C19 inhib | Mac1 fbg inh | CYP2C9 inh | CD11b adhes enh
O=C(COC(=O)Cc1ccc(Cl)cc1)Nc1ccc(OC(F)F)cc1 | / | / | / | 4 | / | 7
CCN(CC)S(=O)(=O)c1cccc(-c2nnc(SCc3nnc(-c4ccccc4)o3)n2C)c1 | 0.5 | 0.1 | 88* | -10 | 55* | -2
Cc1c2c(nc3c(C(=O)NC4CCCCC4C)cnn13)CCCC2 (stereo not drawn) | 1.2 | 0.9 | 8 | 3 | -15 | -5
COc1ccc(OCC(=O)OCCN2C(=O)c3ccccc3C2=O)cc1 | 0.7 | 0.6 | 39 | -5 | 29 | -8
CCNC(=O)NC(=O)CSc1cccc(C(F)(F)F)c1 | 0.8 | 0.2 | 77* | 0 | 16 | -3
N#Cc1cnn(Cc2ccccc2)c1N | 1.1 | 0.9 | 11 | -2 | -9 | 4
Cc1cc2c(cc1C)CSC(c1ccccc1O)SC2 | 0.9 | 0.8 | 18 | -4 | 14 | -6
Fc1c(F)c(C(F)(F)F)c(F)c(F)c1N/N=C\c1cccs1 | 0.9 | 1 | 2 | 0 | 5 | -6
CN(C)c1ccc(C(CC(=O)c2ccccc2)C2CCCCC2=O)cc1 (stereo not drawn) | / | / | / | -7 | / | 7
Cc1cccc(C)c1N1C(=O)CC(N(O)c2ccccc2)C1=O (stereo not drawn) | 0.7 | 0 | 97* | -12 | 30 | 6
COCc1cc(C)nc(OCC(=O)N/N=C/c2cc(C)n(-c3c(C)cccc3C)c2C)c1C#N | 0.2 | 0.7 | 28 | 5 | 83* | 1
COCCn1c(SCC(=O)c2ccc(F)cc2)nnc1C(C)C | 0.2 | 0.2 | 76* | -1 | 79* | 0
CCOc1nc(Nc2ccc(OC)c(Cl)c2)nc(OCC)n1 | 0.9 | 0.9 | 5 | -18 | 8 | 1
O=C(CNC(=O)c1ccccc1)OCc1nc2ccccc2s1 | / | / | / | -4 | / | 2
Cc1ccc(C)c(N2CCN(C(=O)C3CCCN(S(=O)(=O)c4c(C)noc4C)C3)CC2)c1 (stereo not drawn) | 0.1 | 0.3 | 74* | -13 | 93* | 3
COC(=O)C1C(=O)c2c([nH]c(C(=O)OC3CCCC3C)c2C)CC1C (stereo not drawn) | 0.4 | 0.9 | 9 | 2 | 56* | 1
O=S(=O)(NCCO)c1cccc2cccnc12 | 0.6 | 0.8 | 20 | -9 | 36 | 5
COc1nc(N2CCOCC2)nc(-n2cccc2)n1 | 0.9 | 1 | -2 | / | 11 | /
Clc1ccccc1-c1nnc2sc(-c3ccc(Br)o3)nn12 | 0.5 | 0.2 | 80* | 12 | 47 | 3
CC1(C)Cc2c(ccc3ccccc23)C(=O)N1 | 1.5 | 0.8 | 19 | / | -52 | /
CN(C)S(=O)(=O)c1ccc(C(=O)Nc2ccccn2)cc1 | 1.1 | 1.1 | -14 | 0 | -6 | -4
OC(c1ccc(OCc2ccccc2)cc1)c1nnc(-c2ccccc2)o1 (stereo not drawn) | 1.1 | 1 | 4 | -7 | -6 | -5
CC1=C(C(=O)OCc2ccccc2)C(c2ccccc2OC(F)F)NC(=O)N1 (stereo not drawn) | 0.9 | 0.6 | 44 | -8 | 15 | -2
CCN(C(=O)Cn1c(=O)n(Cc2ccccc2)c(=O)c2ccccc21)c1cccc(C)c1 | 0.1 | 1 | 5 | -12 | 86* | 2
O=C(Cc1ccc(F)cc1)NCCc1ccccc1 | 0.5 | 0.3 | 68* | -28 | 50* | 0
O=C1C(=C(O)c2ccccc2)C(=O)c2ccccc21 | 0.6 | 1 | 1 | 6 | 44 | 0
O=C(CSc1nnc(-c2ccco2)o1)NC1CC2CCC1C2 (stereo not drawn) | 0.8 | 0.4 | 56* | -9 | 18 | -1
CCOc1cc(/C=N/NC(N)=O)cc(Br)c1OCC(=O)Nc1ccccc1C | 0.2 | 0.4 | 59* | -2 | 82* | -3
O=C1CCCC2=C1C(c1cccs1)Nc1ccc3ncccc3c12 (stereo not drawn) | 0.1 | 0.1 | 95* | / | 94* | /
